# This is part of a sample that, as a whole, favours compounds with a hit. Of some 83,000 tested, about 20% had one in any assay.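 Cells were grown in 96-well plates and exposed to the test compound at a single concentration for 48 hours; results are reported as percent growth, with values below 10 considered active.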 Calls of active or inactive are those of the source.
# Tested on: SW-620 colon
# Assay: NCI-60 one-dose screen, 48 h (100 = growth as untreated, 0 = no growth, -100 = all killed)
# Conditions: 10 µM
# Method: Growth inhibition of the SW-620 human tumor cell line is measured as a screen for anti-cancer activity. Cells are grown in 96 well plates and exposed to the test compound for 48 hours. Compounds are tested at a single concentration, which is 10^-5 M for most compounds. The reported endpoint is percent growth (GI% or GIPRCNT), where numbers from 0 - 100% represent growth inhibition, and numbers from -100% - 0 represent cell death. For example, a value of 40 represents 60% growth inhibition. A value of 0 means no net growth occurred over the course of the experiment. A value of -40 indicates 40% of cells at the beginning of the experiment died by the end of the experiment. A value of -100 means all cells are dead at the end of the experiment.
# NCI-60 Human Tumor Cell Lines Screen was performed using the standard one-dose NCI protocol, which is described in more detail at https://dtp.cancer.gov/discovery_development/nci-60/default.htm.
# Compounds with GIPRCNT values below 10 were considered active. Activity score was based on GIPRCNT using the following formula: […]
# Score is 0 for GIPRCNT values of 100 or above, 50 for GIPRCNT values of 0, and 100 for GIPRCNT values of -100.
row,Compound,growth
1,C#Cc1ccc(-n2c(/C=C/c3ccc(Cl)c(F)c3)nc3ncccc3c2=O)cc1,-27.3% (active)
2,Clc1ccccc1N=Cc1ccc2c(c1)OCO2,114% (inactive)
3,COc1ccc(-c2nn(-c3cccc(NC(=O)Nc4cc(C(F)(F)F)cc(C(F)(F)F)c4)c3)cc2-c2ccncc2)cc1Cl,10.9% (inactive)
4,FC(F)(F)c1ccc(-c2cnc(-n3cc(COCCN4CCCCC4)nn3)nc2NC2CCCCCC2)cc1,4.79% (active)
5,CCOC(=O)c1ccoc1,100% (inactive)
6,CCCCCCCCCCCCCCCCCC(=O)OCCCCCCC,97.5% (inactive)
7,CC(C)C[C@H](NC(=O)[C@H](Cc1cccc2ccccc12)NS(=O)(=O)c1cccc2cccnc12)B(O)O,-16% (active)
8,O=C1/C(=C\c2ccc(F)cc2)CN(C(=O)c2ccccc2F)C/C1=C\c1ccc(F)cc1,-78.3% (active)
9,COc1ccccc1CNCCCN1C(=O)c2ccc3c4c(ccc(c24)C1=O)C(=O)N(CCCN)C3=O,-69.8% (active)
10,O=C(CNC(=O)OCc1ccccc1)NCC(=O)Oc1ccc([N+](=O)[O-])cc1,95.9% (inactive)
11,O=C1C(=O)c2ccccc2C(O)=C1CCCc1ccc(C2CCCCCC2)cc1,32.9% (inactive)
12,Clc1ccc(-c2cn(-c3ccccc3)c(-c3ccccc3)n2)c(Cl)c1,-100% (active)
13,O=C(N/N=C/c1ccccc1)C(Oc1ccccc1)c1ccccc1 (stereo not given),96.2% (inactive)
14,COc1ccc2c(c1)/C(=C\c1c[nH]c3ccc(OC)cc13)C(=O)N2,15.1% (inactive)
15,COC(=O)C1=NNC(=S)N(c2cc(C)[nH]n2)C(=O)C1,102% (inactive)
16,CNc1ccc(CSc2ccc(C)cc2)cc1,93.7% (inactive)
17,CCCCCCc1cc(N=Nc2ccc(S(=O)(=O)Nc3cc(C)nc(C)n3)cc2)c(O)cc1O,113% (inactive)
18,O=C(Nc1ccncc1)C(=O)c1cn(S(=O)(=O)c2ccc(F)cc2)c2ccccc12,12% (inactive)
19,CN1CCC(CNc2cc(C3(C(=O)Nc4cc(C(=O)Nc5ccc(Cl)c(C(F)(F)F)c5)ccc4F)CC3)ncn2)CC1,-9.83% (active)
20,COc1cc(-c2cc(/C=C/C(=O)c3ccc(Cl)c(Cl)c3)[nH]n2)cc(OC)c1OC,60.7% (inactive)

row,Compound,growth
1,COc1cc(-c2cc(/C=C/C(=O)c3ccc4c(c3)OCO4)[nH]n2)cc(OC)c1OC,47.4% (inactive)
2,c1ccc2c(-c3nc(N4CCOCC4)c4c5c(sc4n3)CCCCCC5)cccc2c1,108% (inactive)
3,Nc1c(C(=O)Nc2ccccc2Cl)sc2nc3c(cc12)C(=O)CCC3,29% (inactive)
4,COc1ccc(OC)c(/C=C/c2nc(SC)n(-c3ccc(Cl)cc3)n2)c1,77.4% (inactive)
5,COc1cccc(Cn2c(-c3nonc3N)nc3ccccc32)c1,14.4% (inactive)
6,CN(C)Cc1cn(-c2ncc(-c3ccc(C(F)(F)F)cc3)c(NC3CCCCCC3)n2)nn1,99.4% (inactive)
7,CCCCCCN1CCN(Cc2ccc(N(CC)CC)cc2)C(=O)C1=O,24% (inactive)
8,CN(Cc1ccccc1)Cc1ccc([N+](=O)[O-])cc1I,89% (inactive)
9,COc1ccc(-c2cc(/C=C/C(=O)c3cc(OC)c(OC)c(OC)c3)[nH]n2)cc1OC,-65.6% (active)
10,Cc1cccc(Cl)c1NC(=O)c1ccc2nc(NC(=O)NC3CCN(C)CC3)sc2c1,98.4% (inactive)
11,COc1cccc(C(=O)Nc2ccc(CN3CCc4nc5cc(OC)c(OC)cc5cc43)cc2)c1,59% (inactive)
12,Cn1c([N+](=O)[O-])cnc1/C=C1\Oc2cc(Cl)ccc2C1=O,-47.3% (active)
13,Clc1ccc(Sc2nc(NC3CC3)nc(Sc3ccc(Cl)cc3)n2)cc1,83.3% (inactive)
14,C[C@]12CC[C@@H]3c4ccc(O)cc4C[C@@H](O)[C@H]3[C@@H]1CC[C@@H]2O,110% (inactive)
15,COc1cc(/C=N/NC(=O)c2ccccc2Nc2cccc(C(F)(F)F)c2)cc(OC)c1OC,3.91% (active)
16,CN(C)CCOc1nc2ccccc2c2c1-c1ccc(Cl)cc1C2=O,-60.8% (active)
17,Cc1nc2c(c(=O)[nH]1)OCN(Cc1ccccc1)C2,102% (inactive)
18,CC(C)N(CCNc1nc(C(Cl)(Cl)Cl)nc2cc(Cl)ccc12)C(C)C,-30.6% (active)
19,CCOC(=O)C1(CC(C)C)CCOC1=O (stereo not given),98.3% (inactive)
20,COc1ccc2c(c1)O/C(=C\c1ccc([N+](=O)[O-])o1)C2=O,-53.8% (active)
